The panel holds about 83,000 compounds, 20% with a hit somewhere; the sample as a whole holds those more often.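 How to read the values: 0–100, growth inhibition (40 = 60% inhibited); 0, no net growth; -100 to 0, cell death (-40 = 40% of starting cells died; -100 = all dead).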 Values without a mark were called inactive. Calls of active or inactive are those of the source. The calls were made as follows: active = growth percent below 10; inactive = the rest.

Drawing on PubChem BioAssay (NCI), this text covers growth for six compounds.

Test in all cases: NCI-60 one-dose screen, 48 h (100 = growth as untreated, 0 = no growth, -100 = all killed)
One assay concerns HCT-15 colon. The settings on record: 10 µM unless noted.
The next assay concerns HT29 colon. The settings on record: 10 µM unless noted.
Another assay has as its system SNB-75 CNS. The settings on record: 10 µM unless noted.
For a further assay, the system named is SNB-19 CNS. The following applies: 10 µM unless noted.
For another assay, the system named is U251 CNS. The settings on record: 10 µM unless noted.
For the next assay, the system named is PC-3 prostate. The following applies: 10 µM unless noted.
For a further assay, the system named is SK-MEL-5 melanoma. The settings on record: 10 µM unless noted.
In the next assay the test system is UACC-62 melanoma. The following applies: 10 µM unless noted.
The test system of another assay is LOX IMVI melanoma. The settings on record: 10 µM unless noted.
Another assay deals with SK-MEL-28 melanoma. The following applies: 10 µM unless noted.
Another assay relates to SK-MEL-2 melanoma. The settings on record: 10 µM unless noted.
For a further assay, the system named is EKVX NSCLC. The settings on record: 10 µM.
The subject of a further assay is SN12C renal. The following applies: 10 µM unless noted.
The next assay relates to UO-31 renal. The settings on record: 10 µM unless noted.
The subject of another assay is TK-10 renal. The settings on record: 10 µM unless noted.
For a further assay, the system named is ACHN renal. The settings on record: 10 µM unless noted.
A further assay concerns CAKI-1 renal. The settings on record: 10 µM unless noted.
A further assay deals with A498 renal. The settings on record: 10 µM unless noted.
A further assay has as its system CCRF-CEM leukemia. The settings on record: 10 µM.
The next assay deals with MOLT-4 leukemia. The following applies: 10 µM unless noted.

For the compound `C[C@H]1C[C@@H](n2cnc3c(N)nccc32)[C@H](O)[C@@H]1O`, the growth in the assay with HCT-15 colon was 87.8%; in the assay with HT29 colon it was 89.2%; with SNB-75 CNS it was 100%; in the assay with SNB-19 CNS, 82%; in the assay on U251 CNS it was 69.2%; in the assay on PC-3 prostate, 110%. Further, the growth was 96.7% in the assay on SK-MEL-5 melanoma; 98.7% with UACC-62 melanoma; 79.8% in the assay on LOX IMVI melanoma; 88% in the assay with SK-MEL-28 melanoma; 106% in the assay on SK-MEL-2 melanoma; 96.3% in the assay on EKVX NSCLC. In addition, the growth was 92.3% in the assay on SN12C renal; 167% in the assay on UO-31 renal; 119% with TK-10 renal; 101% in the assay on ACHN renal; 116% with CAKI-1 renal; 120% with A498 renal. In addition, the growth was 23.6% in the assay with CCRF-CEM leukemia and 65% in the assay on MOLT-4 leukemia.
As for `COC(=O)Nc1nc2ccc(C(=O)c3ccccc3N(C)C3COC3)cc2[nH]1`, the growth in the assay with HCT-15 colon is 23.5%; with HT29 colon, 9.07% (active); with SNB-75 CNS, 16.4%; in the assay on SNB-19 CNS, 37.8%; in the assay on U251 CNS, 21.4%; in the assay with PC-3 prostate, 23%. Moreover, the growth in the assay with SK-MEL-5 melanoma was 22.6%; in the assay on UACC-62 melanoma, 27%; in the assay with LOX IMVI melanoma, 30.8%; with SK-MEL-28 melanoma, 63.6%; in the assay on SK-MEL-2 melanoma, 24.2%; in the assay with EKVX NSCLC it was 53.6%. In addition, the growth is 44.1% with SN12C renal; 39.9% with UO-31 renal; 59.5% in the assay on TK-10 renal; 40.5% with ACHN renal; 45.2% with CAKI-1 renal; 9.85% (active) in the assay with A498 renal. For the same compound, the growth is 8.11% (active) in the assay on CCRF-CEM leukemia and 30.3% in the assay on MOLT-4 leukemia.
As to `COC(=O)c1ccc2[nH]c(O)c(C(=Nc3ccc(N(C)C(=O)CN4CCN(C)CC4)cc3)c3ccc(OC)cc3)c2c1`, the growth in the assay on HCT-15 colon was 10.4%; in the assay on HT29 colon it was 20%; in the assay with SNB-75 CNS, 6.7% (active); in the assay on SNB-19 CNS, 32.4%; in the assay with U251 CNS, 19%; in the assay on PC-3 prostate it was 28.7%. The growth in the assay with SK-MEL-5 melanoma was 28.5%; in the assay on UACC-62 melanoma it was 39.2%; in the assay on LOX IMVI melanoma, 16.1%; with SK-MEL-28 melanoma, 32.8%; with SK-MEL-2 melanoma, 16.9%; in the assay with EKVX NSCLC, 45.7%. Moreover, the growth in the assay with SN12C renal is 17%; in the assay on UO-31 renal it was 14.3%; in the assay on TK-10 renal, 27.6%; in the assay with ACHN renal, 14.9%; in the assay on CAKI-1 renal it was 5.5% (active); in the assay on A498 renal, -16.6% (active). The growth with CCRF-CEM leukemia is 6.43% (active); in the assay with MOLT-4 leukemia it was 2.57% (active).
Turning to `NC(=O)CC(NC(=O)COc1ccc(Cl)cc1Cl)C(=O)O` (centres undefined), the growth in the assay on HCT-15 colon is 112%; in the assay with HT29 colon it was 107%; in the assay with SNB-75 CNS, 102%; in the assay on SNB-19 CNS, 103%; with U251 CNS, 101%; in the assay on PC-3 prostate, 94.2%. Further, the growth with SK-MEL-5 melanoma was 98.8%; in the assay on UACC-62 melanoma it was 98.6%; with LOX IMVI melanoma it was 97.1%; in the assay with SK-MEL-28 melanoma, 109%; in the assay on SK-MEL-2 melanoma, 104%; with EKVX NSCLC it was 111%. For the same compound, the growth in the assay with SN12C renal was 101%; in the assay with UO-31 renal, 95.6%; with TK-10 renal, 103%; in the assay on ACHN renal, 109%; with CAKI-1 renal, 101%; with A498 renal, 88%. For the same compound, the growth with CCRF-CEM leukemia is 105%; in the assay with MOLT-4 leukemia, 104%.
Take `C/C(CCC(=O)O)=N/Nc1ccc([N+](=O)[O-])cc1`: the growth in the assay with HCT-15 colon is 34.5%; with HT29 colon, 86.1%; in the assay on SNB-75 CNS, 101%; in the assay with SNB-19 CNS, 94.4%; with U251 CNS, 75.7%; in the assay with PC-3 prostate it was 65.1%. Also, the growth with SK-MEL-5 melanoma was 46.3%; in the assay on UACC-62 melanoma, 23%; in the assay on LOX IMVI melanoma, 23.9%; in the assay on SK-MEL-28 melanoma it was 104%; in the assay on SK-MEL-2 melanoma, 26.9%; in the assay with EKVX NSCLC it was 63.1%. Besides, the growth in the assay with SN12C renal is 77.1%; in the assay on UO-31 renal, 39%; with TK-10 renal, 88.1%; in the assay with ACHN renal, 36.3%; in the assay on CAKI-1 renal it was 25.7%; with A498 renal, 75.8%. The values for the growth in the assay with CCRF-CEM leukemia and in the assay with MOLT-4 leukemia were 18.2% and 37.3%, respectively.
For the compound `N#CC1=C(N2CCOCC2)NC2c3ccccc3Sc3ccccc3N2C1=N` (centres undefined), the growth with HCT-15 colon is 104%; with HT29 colon, 104%; in the assay with SNB-75 CNS it was 94.1%; with SNB-19 CNS, 107%; in the assay with U251 CNS it was 98.7%; in the assay on PC-3 prostate, 88.8%. Besides, the growth was 90.3% with SK-MEL-5 melanoma; 87.4% with UACC-62 melanoma; 94.2% in the assay with LOX IMVI melanoma; 93.9% in the assay on SK-MEL-28 melanoma; 108% with SK-MEL-2 melanoma; 92.8% in the assay with EKVX NSCLC. Further, the growth with SN12C renal is 103%; in the assay with UO-31 renal, 72.9%; in the assay with TK-10 renal it was 96.9%; in the assay on ACHN renal, 91.5%; in the assay with CAKI-1 renal, 94%; with CCRF-CEM leukemia, 82.7%. In the assay with MOLT-4 leukemia, the growth is 120%.
